Assay results: PubChem BioAssay (NCI)
About 83,000 compounds went through this panel and 20% of them were active in at least one assay; those are over-represented in the sample as a whole.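 Single-dose data. Exposure time 48 hours. Values below 10 considered active.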 Unmarked numbers belong to inactive results. Calls of active or inactive are those of the source.

How the values were obtained:
Assay in all cases: NCI-60 one-dose screen, 48 h (100 = growth as untreated, 0 = no growth, -100 = all killed)
[1] = tested on: HT29 colon; conditions: 10 µM unless noted
[2] = tested on: SNB-75 CNS; conditions: 10 µM unless noted
[3] = tested on: SNB-19 CNS; conditions: 10 µM unless noted
[4] = tested on: U251 CNS; conditions: 10 µM unless noted
[5] = tested on: PC-3 prostate; conditions: 10 µM unless noted
[6] = tested on: SK-MEL-5 melanoma; conditions: 10 µM unless noted
[7] = tested on: UACC-62 melanoma; conditions: 10 µM unless noted
[8] = tested on: SK-MEL-2 melanoma; conditions: 10 µM unless noted
[9] = tested on: SN12C renal; conditions: 10 µM unless noted
[10] = tested on: UO-31 renal; conditions: 10 µM unless noted
[11] = tested on: TK-10 renal; conditions: 10 µM unless noted
[12] = tested on: ACHN renal; conditions: 10 µM unless noted
[13] = tested on: CAKI-1 renal; conditions: 10 µM unless noted
[14] = tested on: A498 renal; conditions: 10 µM unless noted
[15] = tested on: CCRF-CEM leukemia; conditions: 10 µM unless noted
[16] = tested on: MOLT-4 leukemia; conditions: 10 µM unless noted
[17] = tested on: SR leukemia; conditions: 10 µM unless noted
[18] = tested on: SK-MEL-28 melanoma; conditions: 10 µM
[19] = tested on: LOX IMVI melanoma; conditions: 10 µM unless noted
[20] = tested on: EKVX NSCLC; conditions: 10 µM unless noted

Row | SMILES | growth [1] | growth [2] | growth [3] [%] | growth [4] | growth [5] | growth [6] | growth [7] | growth [8] | growth [9] | growth [10] | growth [11] | growth [12] | growth [13] | growth [14] | growth [15] | growth [16] | growth [17] | growth [18] | growth [19] | growth [20]
1 | O=C(Nc1ccccc1O)c1ccc(Oc2cccc(C(=O)Nc3ccccc3O)c2)cc1 | 77.7% | 31.1% | 21.7 | 11.8% | 32.6% | 10.9% | -33% (active) | 28.4% | 15.4% | 5.32% (active) | 28.3% | 15.8% | -0.0411% (active) | 20.5% | -6.44% (active) | -28.5% (active) | -28.6% (active) | – | – | –
2 | CCCCc1ccc(NS(=O)(=O)c2cc3c4c(c2)CCN4C(=O)CC3)cc1 | 29.9% | 33.9% | 26.8 | 11% | 38.3% | 0.989% (active) | -28.9% (active) | 40.8% | 9.46% (active) | 5.85% (active) | 33.8% | 15.5% | 9.87% (active) | -27.7% (active) | 5.87% (active) | 1.64% (active) | 3.07% (active) | 40.5% | – | –
3 | Nc1ccc(-c2nn3c(CCC(=O)c4nc5ncccc5[nH]4)nnc3s2)c(O)c1 | 103% | 70.3% | 88.2 | 103% | 82.8% | – | 92.9% | 100% | 87.8% | 68.7% | 144% | 90.5% | 70.1% | 75.3% | 94.1% | 82.8% | – | 105% | 85.2% | 98%
4 | O=C(Nc1ccc(Cl)cc1F)c1cc(I)ccc1O | 103% | 16.5% | 18.9 | 9.91% (active) | 44% | – | -1.26% (active) | -19.3% (active) | 29.5% | 34% | 15.8% | 34.3% | 22.8% | -28.2% (active) | 29.9% | 31.7% | – | 18.5% | 19% | 77%
5 | CC(=O)n1cc(-c2c[nH]c3ccccc23)c(-c2ccc(Cl)cc2)n1 | 95.9% | 80.9% | 112 | 74.9% | 81.5% | 78.8% | 93.5% | 97.6% | 99.8% | 60.5% | 94.9% | 78.5% | 61.2% | 71.6% | 82.2% | 88.2% | 92.9% | 93.7% | – | –
6 | COc1ccc(-c2cn[nH]c2-c2ccc(OC)c(O)c2)cc1 | 94.3% | 87.6% | 76.5 | 63.1% | 84% | – | 66% | 42% | 91.3% | 85.1% | 88.6% | 92.2% | 75% | 59% | 71.9% | 67.4% | 33.7% | 89.1% | 59.5% | 84.9%
7 | O=C(CCc1nnc2sc(Cc3ccccc3Cl)nn12)c1nc2ncccc2[nH]1 | 104% | 67.7% | 93.3 | 104% | 85.6% | – | 83.2% | 97.9% | 87.3% | 63.5% | 128% | 94.9% | 74.4% | 87.5% | 103% | 86.2% | – | 96.2% | 88% | 94.6%
8 | O=C(Nc1ccc(Br)cc1F)c1cc(F)ccc1O | 18% | -16.8% (active) | 19.3 | 3.38% (active) | 2.45% (active) | – | -16.4% (active) | -29.2% (active) | 3.29% (active) | 6.93% (active) | 3.6% (active) | 1.78% (active) | -16.7% (active) | -68.8% (active) | 7.49% (active) | 0.344% (active) | – | 6.8% (active) | 9.8% (active) | 7.73% (active)
9 | COc1cc(C2C3=C(COC3=O)N(CCO)c3cc4c(cc32)CCC4)cc(OC)c1O (stereo unspecified) | 0.722% (active) | 3.02% (active) | 31.2 | 15.3% | 31.7% | 11.8% | 39.8% | – | – | 49.7% | 45% | 42.8% | 21.1% | 17.2% | 17.2% | 20.6% | 33.1% | – | – | 34.3%
10 | NCCNc1nc2ccc(F)cc2c2c(=O)c3cc(F)ccc3sc12 | -39.5% (active) | 39.9% | 64.6 | 24.1% | 45% | – | 84.2% | 91.5% | 46.3% | 35.6% | 59.1% | 31.6% | 22.5% | 41.2% | 20.7% | 5.51% (active) | – | 91% | -90.8% (active) | 75.9%
11 | COc1cc(C2C(C#N)=C(N)OC3=C2C(=O)c2ccccc2C3=O)cc(OC)c1OC (stereo unspecified) | 106% | 7.57% (active) | 34.2 | 17.9% | 19% | – | 25.9% | -2.31% (active) | 39.2% | 41.2% | 63.9% | 37.3% | 40.9% | -0.0439% (active) | 55.6% | 87.1% | 31.6% | 58.1% | 27.4% | 52.4%
12 | CN1CCN(c2nc(Nc3ccc(O)cc3)nc3ccccc23)CC1 | 43.4% | 75.2% | 55.9 | 33.9% | 60% | 46.1% | 49.2% | 76.8% | 63.8% | 57.3% | 71.9% | 49.5% | – | 85.2% | 93.4% | 98.4% | 87% | 66.2% | – | –
13 | COCCN(C(=O)Cc1cccs1)C(C(=O)NCc1ccc(OC)cc1)c1ccc(C(C)C)cc1 (stereo unspecified) | 97.2% | 79.7% | 106 | 97.1% | 47.5% | 98.2% | 84.8% | 102% | – | 82.5% | 115% | 87.1% | 84.6% | 77.1% | 93.9% | 80.3% | 74.3% | 113% | – | –
14 | CC(C)CCNCC(O)Cn1c2ccccc2c2ccccc21 (stereo unspecified) | -12.7% (active) | -3.3% (active) | 24.4 | 14.4% | 20.2% | -20.6% (active) | 14.1% | 13.7% | 19.4% | -14.4% (active) | 33.1% | 2.8% (active) | -0.189% (active) | 3.02% (active) | 13% | 2.44% (active) | 3.35% (active) | 14.9% | – | –
15 | O=C(Nc1ccc(F)cc1F)c1cc(Br)ccc1O | 27.8% | -17.9% (active) | 12.1 | 3.39% (active) | -8.08% (active) | – | -19.7% (active) | -27.5% (active) | -7.89% (active) | 1.12% (active) | 2.49% (active) | 1.37% (active) | -26.3% (active) | -49.5% (active) | 10.6% | 0.366% (active) | – | 16.5% | 17% | 8.29% (active)
16 | O=C(COc1cc(O)c2c(=O)cc(-c3ccccc3)oc2c1)Nc1ccccc1C(F)(F)F | 70.6% | -4.06% (active) | 45.2 | 4.09% (active) | 64.6% | – | 77.5% | 92% | 27.7% | 17.1% | -13.9% (active) | 17.8% | 22.3% | 55.9% | 58.6% | 52.1% | – | 79.1% | 52% | 51.4%
17 | Cc1ccc2nc(NC(=O)CSC(=S)N3CCN(c4ccccc4)CC3)sc2c1 | 96.6% | 97.1% | 96.9 | 86.3% | 95.5% | 95.4% | – | 96.1% | 99% | 88.2% | 108% | 100% | – | 108% | – | 111% | 98.7% | 107% | -65% (active) | 109%
18 | O=c1nc2sc3nc4ccccc4cc3cc-2s1 | 147% | 116% | 101 | 115% | – | 100% | 116% | 112% | 101% | 117% | 131% | 105% | 137% | 94.6% | 127% | 120% | 134% | 110% | 111% | 48%
